Consider 40 sequences from the supplement of paper PMC6555819.

For the assay, the system named is VDR:RXRa (NR concentration 270 nM, RXRa partner concentration 90 nM). Put plainly: PBM binding z-score (relative to random genomic background probes); higher = stronger binding; sequences stand for … in GC…GCGATTGACAGCGTAGAATGAAGG
Here is the method:
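Protein-binding microarray (Agilent 4x180K custom design, double-stranded 60-nt probes: 5' GC cap, 34-nt variable region, 24-nt constant primer region; full probe sequence given). Purified or IVT nuclear receptor:RXRα heterodimers (3:1 NR:RXRα, mostly 270:90 nM) or homodimers were incubated for 1 h in PBS with 2% milk and no ligand, then detected with Alexa488 antibodies. Fluorescence from o1-orientation probes (~5 replicates averaged) was converted to z-scores against 500 random hg19 background probes. Variable regions are seed direct-repeat (DR0–DR5) sites, all their single-nucleotide variants and half-site ablations.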
In turn, ACATGTAGGTTAAGGGTCATTCAGGTTGGTTCGC gave a PBM binding z-score of 5.84. To ACCAGTTGGTCAGCTGAGGTCACACACAATTCGG belongs 4.45; to ACAGACACGTGATGAAGGTAACTCAGGCTATCAT, 0.0575; to ATCTCTAGGTAACGTTCAGTGAAAGATCGATAGA, 0.101. The value for ACTAGTTGGTCAGGTGAGGTCACACACAATTCGG was 4.8. The value for CCTACTGGGCCATCAGGTCATTTATATCAACGTT was 1.65; that for CCTCAGAGGACAACAGGAGGTCAGAGCTGCCAGA was 2.34. In turn, CGAACTAGGTCAAGAGGTCAAAGTCCGCTTCCCG returned a PBM binding z-score of 6.13.

For the sequence ACTAGCAGGCCAGGGGTCACTCAAGATTAGTCCG, the PBM binding z-score worked out at 4.42. The value for ACTAGCAGGCCAAGTTTGGGTCACTCAAACAAAG was 0.525; that for CCAGACAGGTGAGAAGGCAACTCAGCCTCGATTA was -0.345; that for CGAACTAGGTCATTGACAGGTCAGTGAATAGTAA was 3.9. To GCTAGCAGGCCATTTGGGTCACACAATGACGGGC belongs 1.24; to ACAGACAGGTGAGGGAAGGTAACTCAGCTGGACG, -0.405. To ATAGAAAGGTCGACGAGGTGAGTATACACCGTTT belongs 5.01. Consider ATCTCTAGGTAACGATAGTTCAGTGAATGCAAAT, for which the PBM binding z-score came out at 0.643. Turning to TCTATTAATTGAAGGGCAACCGACGAGTCCGTTT, the PBM binding z-score was 1.05. To GCTTGCAGGCCATTTGGGTCACTCAATGACGGGC belongs 1.08; to ATCGAAAGGTCGACGAGGTGAGTTTACACCGTTT, 5.25. ATCGAAAGGTCGATGAGGTGAGTATACACCGTTT gave a PBM binding z-score of 5.2. The value for CCTTACGGGTCACTCCAAGTTATAGCATCGGAGT was 2.82; that for TGATATAGGTAAAAGGTGAAAGTCGGTGTGGTAA was 1.33.

In the case of CGTTACGGGTCAAGGTTATAGCACGGGTGGTACG, the PBM binding z-score was found to be 3.62. To GAAACGAGGGCATTCGAGTTGATAGCATGGCGAT belongs 3.97. The value for CCTTACGGGTCACTGACAGGTTAAAGCATTTGGA was 3.75. TGAATGAGGTTAAGGATCAGGGAACGTGGCGTCG showed a PBM binding z-score of 0.99. In the case of CCGCCTAGGTCAGGGCCAGTATAGGAGGAACGTT, the PBM binding z-score was determined as 0.294.

On to ACAGACAGCTGAGTGAAGGTAACTCAGCTGGACG, for which the PBM binding z-score is -0.322. The value for ACAGACAGGTGATGAAGGTAAGTCAGGCTATCAT was -0.133; that for CCGACTGGGGCAAAGGTTACCCTACTCAGTACGA was 1.23. To TCATATAGGTAAAGGGGAAAGTCGAACGATATGA belongs 0.735; to GCAGACAGGTGAAACGCAGTTAACTCAGGGTGGC, -0.561.

As for CCAGGCAGGTGAGAAGGTAACTCAGCCTCGATTA, the PBM binding z-score is -0.539.

AATACAGGGTCAGTAGGCCAGAGTAGGTACGAAT came in with a PBM binding z-score of 2.65. In turn, TCACATAGGTAAACAGGTGAAAGTCCGTAAGTTA showed a PBM binding z-score of 0.849.

In turn, ATATGTAGGCTAAGGGTCATTCAGGTTGGTTCGC had a PBM binding z-score of 5.13. For TCGAGTAGGCTAGTCGGGGCATTCAGCCAACATA, the PBM binding z-score was -0.402. To TCATATAGGTAAAAGCTAGGTGAAAGTCCGATCT belongs 0.608; to TCTTGTGGATCAACAGGAGGTTAAGAAAGATCGA, 0.329. The value for CTCGAAAGGTCGGTTGAGGTGAGTTTACGGATAA was 3.29.
